As a reminder, the AC50 is the concentration at which the activity in the assay is half-maximal.

This note sets out measurements from PubChem BioAssay (EPA / NIEHS).

The structures appear in SMILES notation. Records with an inconclusive call do not appear. Activity calls are given as the source filed them. The calls were made as follows, unless noted: active = hit-call score of the fitted dose curve at least 0.9, where 1 is the maximum; inconclusive = response in the unintended direction; inactive = score below 0.9.

Assay [1] can be described thus: Tanguay_ZF_120hpf_JAW_legacy: (Legacy) Oregon State University Tanguay Lab 120 Hour Post-fertilization zebrafish Assay for Jaw Malformation (AID 2283638).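 As to AC50: active means more embryos with jaw malformation than DMSO controls.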 The essentials:
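Binary jaw-malformation call at 120 hpf by brightfield microscopy. Embryos (Tropical 5D strain, chorion removed at 4 hpf) were dosed statically at 6 hpf, one per well, at 28C with 0.64% DMSO. Embryos that died were not scored.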

Assay [2] in a line: Tanguay_ZF_120hpf_OTIC_legacy: (Legacy) Oregon State University Tanguay Lab 120 Hour Post-fertilization zebrafish Assay for Otic Vesicle Malformation (AID 2283639). An outline of the steps: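 Binary scoring of otic vesicle defects at 120 hpf in zebrafish (Tropical 5D) held under static exposure at 28C, sealed and shaded, with final DMSO 0.64%. Embryos dying by 24 or 120 hpf excluded; fitted positively against DMSO.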

The nature of assay [3]: Tanguay_ZF_120hpf_PE_legacy: (Legacy) Oregon State University Tanguay Lab 120 Hour Post-fertilization zebrafish Assay for Pericardial Edema (AID 2283640).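 As to AC50: potency for increased incidence of pericardial edema versus DMSO baseline.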 An outline of the steps:
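Scoring was binary, by brightfield microscopy at 120 hpf, and skipped where mortality occurred. Wild-type embryos were kept under sealed, foil-covered static exposure at 28C in 0.64% (vol/vol) DMSO.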

A short description of assay [4]: Tanguay_ZF_120hpf_CFIN_legacy: (Legacy) Oregon State University Tanguay Lab 120 Hour Post-fertilization zebrafish Assay for Caudal Fin Malformation (AID 2283649). An outline of the steps: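 Binary brightfield scoring of caudal fin defects at 120 hpf after static, light-shielded exposure at 28C from 6 hpf. Tropical 5D embryos, chorion removed with pronase at 4 hpf, final DMSO 0.64%.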

Assay [5] is described as follows: Tanguay_ZF_120hpf_PIG_legacy: (Legacy) Oregon State University Tanguay Lab 120 Hour Post-fertilization zebrafish Assay for Pigmentation Malformation (AID 2283650). An outline of the steps: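 Brightfield scoring of pigmentation malformation at 120 hpf, recorded as binary present/absent per larva. Exposure: dechorionated 5D wild-type embryos, one per well, static from 6 hpf at 28C, final DMSO 0.64% (vol/vol). Dead embryos not scored.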

A short description of assay [6]: Tanguay_ZF_120hpf_CIRC_legacy: (Legacy) Oregon State University Tanguay Lab 120 Hour Post-fertilization zebrafish Assay for Circulatory Malformation (AID 2283651). An outline of the steps:
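Binary circulatory malformation call at 120 hpf by brightfield imaging of zebrafish larvae; chorion removed at 4 hpf, static exposure from 6 hpf in sealed dark plates at 28C, final DMSO 0.64%; non-mortality endpoints skipped if embryo died.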

A short description of assay [7]: Tanguay_ZF_120hpf_SWIM_legacy: (Legacy) Oregon State University Tanguay Lab 120 Hour Post-fertilization zebrafish Assay for Swim Bladder Malformation (AID 2283654).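 Also: swim bladder malformation in each larva scored yes or no under brightfield.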 An outline of the steps: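 Tropical 5D embryos dechorionated at 4 hpf; 1 embryo/well from 6 hpf; static, sealed, dark exposure at 28C until 120 hpf; final DMSO 0.64%; 5uM trimethyltin chloride positive control; swim bladder defect recorded yes/no; dead embryos not scored.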

A short description of assay [8]: Tanguay_ZF_120hpf_TRUN_legacy: (Legacy) Oregon State University Tanguay Lab 120 Hour Post-fertilization zebrafish Assay for Truncated Body (AID 2283655). The essentials: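 Binary presence/absence of truncated body is recorded at 120 hpf by brightfield, with non-mortality endpoints skipped after death. Exposure is static from 6 hpf in sealed dark plates at 28C, using dechorionated wild-type zebrafish, 0.64% DMSO.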

Assay [9] can be described thus: Tanguay_ZF_120hpf_NC_legacy: (Legacy) Oregon State University Tanguay Lab 120 Hour Post-fertilization zebrafish Assay for Notochord and Tail Malformation (AID 2283656). An outline of the steps: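 Binary scoring of notochord distortion by brightfield microscopy; embryos dying were not scored. Wild-type Tropical 5D embryos, chorion removed, exposed singly and statically from 6 to 120 hpf, 28C, sealed, 0.64% DMSO.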

Read-out in assay [10]: Broad substrate specificity ATP-binding cassette transporter ABCG2 (Homo sapiens) (UniProt Q9UNQ0)
Description: CLD_ABCG2_6hr: CellzDirect (CLD) Gene Expression Assay for ABC Transporter (ABCG2) at 6 hours (AID 2283660). An outline of the steps:
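ABCG2 mRNA induction measured by qNPA chemiluminescence in human primary hepatocyte cultures, 6 h post-dose. Chemicals tested at several concentrations against a 0.2% DMSO vehicle; positive-direction fit relative to DMSO.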

A short description of assay [11]: Tanguay_ZF_120hpf_BRAI_legacy: (Legacy) Oregon State University Tanguay Lab 120 Hour Post-fertilization zebrafish Assay for Brain Malformation (AID 2283641). An outline of the steps:
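Binary brightfield scoring of brain malformation at 120 hpf in Tropical 5D larvae held under static exposure at 28C (0.64% v/v DMSO), non-mortality endpoints skipped if dead. Positive control: 5uM trimethyltin chloride; fit versus DMSO.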

Assay [12] can be described thus: Tanguay_ZF_120hpf_SOMI_legacy: (Legacy) Oregon State University Tanguay Lab 120 Hour Post-fertilization zebrafish Assay for Somite Malformation (AID 2283647). An outline of the steps:
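Binary somite-defect scoring at 120 hpf, omitted for embryos that died, in wild-type (Tropical 5D) zebrafish with chorion removed by pronase at 4 hpf; static exposure began 6 hpf, single embryos per well, 28C, 0.64% DMSO; fitted positive versus DMSO.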

Read-out in assay [13]: xenobiotic metabolism (CYP1A1), CYP1A1 (gene 1543)
Description: CLD_CYP1A1_6hr: CellzDirect (CLD) Gene Expression Assay for xenobiotic metabolism (CYP1A1) at 6 hours (AID 2283661). The essentials: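 Read-out 6 h post-dose: qNPA chemiluminescent quantitation of transcript induction against 0.2% DMSO. Cells were cultured primary human hepatocytes from two separate donor preparations; phase-contrast morphology annotated apparent cytotoxicity.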

Read-out in assay [14]: ABC Transporter (ABCB1), ABCB1 (gene 5243)
Description: CLD_ABCB1_6hr: CellzDirect (CLD) Gene Expression Assay for ABC Transporter (ABCB1) at 6 hours (AID 2283659).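 Also: hits raise ABCB1 transcript above the DMSO vehicle baseline.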 The essentials: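 ABCB1 transcript measured by quantitative nuclease protection assay, chemiluminescent read-out, 6 h after dosing human hepatocyte cultures (0.2% DMSO vehicle, daily redosing). Activity fitted as increase over DMSO baseline; cytotoxicity flagged by phase-contrast morphology.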

Assay [15] concerns Thyroperoxidase (TPO), gene 54314. Put plainly: CCTE_Simmons_AUR_rTPO: CCTE's Amplex UltraRed Assay for Thyroperoxidase (TPO) Inhibition, Simmons Lab (AID 2283662).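 Also: potency for loss of signal meaning inhibition of peroxidase activity.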 The essentials: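 Rat thyroid microsomes (5 ug protein) with 25 uM Amplex UltraRed and 300 uM H2O2 in 200 mM phosphate buffer, 30 min at 37C in dark; fluorescence 544/590 nm. Eight concentrations, 5 nM–87.5 uM final, 0.5% DMSO, triplicate biological replicates.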

Assay [16] is described as follows: Tanguay_ZF_120hpf_PFIN_legacy: (Legacy) Oregon State University Tanguay Lab 120 Hour Post-fertilization zebrafish Assay for Pectoral Fin Malformation (AID 2283648).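 Also: each larva judged yes or no for fin defect by brightfield with dead larvae skipped.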 An outline of the steps: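 Binary pectoral fin malformation call at 120 hpf by brightfield microscopy; 5D wild-type zebrafish, chorion removed at 4 hpf, one embryo per well from 6 hpf, static exposure at 28C; DMSO (0.64% final) as baseline.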

Read-out in assay [17]: kallikrein-3 (KLK3), KLK3 (gene 354)
Put plainly: LTEA_HepaRG_KLK3: Life Technologies and Expression Analysis (LTEA) Assay for kallikrein-3 (KLK3) using HepaRG (AID 2283652; active = hit-call score of the fitted dose curve at least 0.9, where 1 is the maximum; inactive = score below 0.9). Conditions: mRNA level, 48 h; actives raise or lower the signal. An outline of the steps:
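KLK3 transcript levels were measured by TaqMan qRT-PCR with normalisation to three housekeeping genes. HepaRG cultures received chemicals for 48 h at up to 100 uM (half-log, 8 points, 0.5% DMSO vehicle), fitted in both directions against DMSO.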

Read-out in assay [18]: solute carrier (SLC22A6), SLC22A6 (gene 9356)
Description: LTEA_HepaRG_SLC22A6: Life Technologies and Expression Analysis (LTEA) Assay for solute carrier (SLC22A6) using HepaRG (AID 2283653; active = hit-call score of the fitted dose curve at least 0.9, where 1 is the maximum; inactive = score below 0.9). The settings on record: mRNA level, 48 h; actives raise or lower the signal. An outline of the steps: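 SLC22A6 transcript was measured by TaqMan qRT-PCR, normalized to three housekeeping genes, after 48 h duplicate exposure of HepaRG cells (100 uM top, half-log steps, 0.5% DMSO); bidirectional fit against vehicle.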

Read-out in assay [19]: matrix metalloproteinase-1 (MMP1), MMP1 (gene 4312)
Put plainly: LTEA_HepaRG_MMP1: Life Technologies and Expression Analysis (LTEA) Assay for matrix metalloproteinase-1 (MMP1) using HepaRG (AID 2283658; active = hit-call score of the fitted dose curve at least 0.9, where 1 is the maximum; inactive = score below 0.9). The settings on record: mRNA level, 48 h; actives raise or lower the signal. An outline of the steps:
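qRT-PCR (TaqMan, Fluidigm arrays) of MMP1 transcript, normalized against three housekeeping genes and fitted in both directions relative to 0.5% DMSO vehicle. Human HepaRG cultures received duplicate 48 h exposures across 8 points, highest 100 uM with half-log steps.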

Chain of Broad substrate specificity ATP-binding cassette transporter ABCG2 (Homo sapiens) (Q9UNQ0 whole entry, looked up): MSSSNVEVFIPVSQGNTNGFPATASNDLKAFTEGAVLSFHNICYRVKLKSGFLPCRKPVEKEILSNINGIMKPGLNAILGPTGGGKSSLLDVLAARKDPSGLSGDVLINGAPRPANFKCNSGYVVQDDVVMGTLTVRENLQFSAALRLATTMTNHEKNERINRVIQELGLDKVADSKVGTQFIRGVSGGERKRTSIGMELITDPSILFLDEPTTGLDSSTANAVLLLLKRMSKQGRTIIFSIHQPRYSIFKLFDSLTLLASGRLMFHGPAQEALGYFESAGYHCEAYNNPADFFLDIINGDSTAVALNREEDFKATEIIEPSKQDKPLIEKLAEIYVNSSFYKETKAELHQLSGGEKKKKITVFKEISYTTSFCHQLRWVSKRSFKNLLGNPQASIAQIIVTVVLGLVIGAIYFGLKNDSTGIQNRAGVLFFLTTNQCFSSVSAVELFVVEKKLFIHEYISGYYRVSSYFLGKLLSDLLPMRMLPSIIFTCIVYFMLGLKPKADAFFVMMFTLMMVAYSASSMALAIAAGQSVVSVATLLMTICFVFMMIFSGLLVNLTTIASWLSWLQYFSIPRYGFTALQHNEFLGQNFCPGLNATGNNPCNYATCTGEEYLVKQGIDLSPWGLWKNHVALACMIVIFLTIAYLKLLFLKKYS

As to `CNC(=O)ON=C(C)SC`, the half-maximal activity concentration (AC50) in [1] is 39.5 µM (active). The outcome in [2], in [3], in [4], in [5], in assay [6] and in assay [7] was inactive. For the same compound, the call in assay [8], in [9] and in assay [10] was inactive.
Take `CCOC(=O)COc1cc(-c2nn(C)c(OC(F)F)c2Cl)c(F)cc1Cl`: the outcome in [1], in [2], in assay [11], in assay [12], in assay [4] and in assay [5] was inactive. The call in assay [6], in assay [9] and in assay [13] was inactive.
In the case of `CCCSP(=O)(OCC)Oc1ccc(Br)cc1Cl` (configuration not stated), the compound was called inactive in assay [1], in [2], in assay [3], in [4], in assay [5] and in [7]. Also, the result in assay [8], in [14] and in assay [10] was inactive. The half-maximal activity concentration (AC50) in assay [15] is 15.6 µM (active).
Regarding `COc1ccc(C(=CC(=O)N2CCOCC2)c2ccc(Cl)cc2)cc1OC`, the AC50 in [1] was 43.7 µM (active); in [2], 42.6 µM (active); in assay [3], 34.2 µM (active); in assay [4], 37.3 µM (active); in assay [7], 63.3 µM (active). Further, the outcome in [5], in assay [6] and in assay [10] was inactive.
Take `CC[C@H](C)[C@H]1O[C@]2(C=C[C@@H]1C)C[C@@H]1C[C@@H](C/C=C(\C)[C@@H](O[C@H]3C[C@H](OC)[C@@H](O[C@H]4C[C@H](OC)[C@@H](NC)[C@H](C)O4)[C@H](C)O3)[C@@H](C)/C=C/C=C3\CO[C@@H]4[C@H](O)C(C)=C[C@@H](C(=O)O1)[C@]34O)O2`: the result in assay [1], in assay [2], in [3], in assay [16], in assay [6] and in [17] was inactive. In addition, the compound was classed as inactive in [18], in assay [7], in assay [9] and in [19]. Further, in [10], the concentration at half-maximal activity (AC50) was 29.5 µM (active).
As to `S=C1NCCN1`, the compound was classed as inactive in [2], in assay [3], in [11], in [4], in assay [5] and in assay [7]. Further, the compound was classed as inactive in assay [9] and in [10]. Further, in assay [15], the AC50 was 6.05 µM (active).
`CCOP(=S)(Oc1cnc(C(C)(C)C)nc1)OC(C)C` (configuration not stated): the compound was classed as inactive in assay [1], in assay [2], in assay [3], in [16], in [5] and in assay [6]. The call in assay [17], in [18], in [7], in assay [9], in assay [19] and in [14] was inactive. The compound was classed as inactive in [10]. Besides, the AC50 in [15] is 36.2 µM (active).
For the compound `Nc1nc(N)nc(NC2CC2)n1`, the compound was classed as inactive in [1], in assay [2], in assay [4], in assay [5], in assay [6] and in assay [7].
Turning to `CNC(=O)Oc1cccc2c1OC(C)(C)O2`, the call in [1], in assay [2], in assay [3], in assay [4], in [5] and in [17] was inactive. For the same compound, the call in [18], in [7], in assay [9], in assay [19] and in assay [14] was inactive.
On to `CC(=NC#N)N(C)Cc1ccc(Cl)nc1`, for which the compound was classed as inactive in assay [1], in assay [2], in assay [4], in [5], in assay [6] and in assay [7]. In addition, the call in assay [8], in [9] and in [10] was inactive.
